The text below walks through data of PubChem BioAssay.

The list shows a part of the results. Activity calls are given as the source filed them. Unless noted, the rule behind the calls is not given here.

The target of assay [1] is PEG-3 (UniProt Q6IN02). As to the kind of experiment: Peg3 promoter luciferase inhibitors, potency, dose response, cell-based, HeLa, CREF/GAPDH counter-screen panel (AID 624167). The note with it: HeLa PEG-Prom luciferase reporter, overnight, CREF/GAPDH counter-screens; run 1, dose range 1, at 100 µM (top of the series).
Sequence of PEG-3 (Q6IN02 whole entry, looked up): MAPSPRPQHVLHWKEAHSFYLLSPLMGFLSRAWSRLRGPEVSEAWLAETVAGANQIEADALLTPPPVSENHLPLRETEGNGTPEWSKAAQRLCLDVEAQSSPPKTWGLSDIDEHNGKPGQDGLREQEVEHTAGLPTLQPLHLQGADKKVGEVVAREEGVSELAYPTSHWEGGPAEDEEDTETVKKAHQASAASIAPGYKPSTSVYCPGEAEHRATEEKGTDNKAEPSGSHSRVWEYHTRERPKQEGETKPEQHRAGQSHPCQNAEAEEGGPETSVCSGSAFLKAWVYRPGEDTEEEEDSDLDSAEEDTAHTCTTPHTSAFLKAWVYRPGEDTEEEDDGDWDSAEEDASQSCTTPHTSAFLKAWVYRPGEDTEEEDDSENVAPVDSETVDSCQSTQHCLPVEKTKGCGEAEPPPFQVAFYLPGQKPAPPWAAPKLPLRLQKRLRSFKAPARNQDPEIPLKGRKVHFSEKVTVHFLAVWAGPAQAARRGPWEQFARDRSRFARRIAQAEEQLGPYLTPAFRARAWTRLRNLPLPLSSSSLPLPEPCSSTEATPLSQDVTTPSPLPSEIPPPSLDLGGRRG
Assay [2] addresses PEG-3 (UniProt Q6IN02). Described as above. The settings on record: HeLa PEG-Prom luciferase reporter, overnight, CREF/GAPDH counter-screens; run 2, dose range 1, at 100 µM (top of the series).
Assay [3] can be described thus: inhibition of Brca1/Bard1 split-luciferase complementation, confirmation, counter-screen for Mdm2/MdmX interaction inhibitor project, luminescence, single concentration (AID 504668). The note with it: Brca1/Bard1 bimolecular luciferase complementation counterscreen, at 8 µM, stronger effect = higher value.
Assay [4] has as its target Tumor necrosis factor receptor superfamily member 10B (Homo sapiens) (UniProt O14763). Description: caspase-8 TRAIL sensitization, hit retest, confirmation, cell-based, NB7+caspase-8, with/without TRAIL, luminescence panel (AID 651596; in the data active = activity above about 50%). The note with it: NB7 neuroblastoma + caspase-8, TRAIL sensitization, luminescence viability, with TRAIL, mean of runs, at 10 µM, stronger effect = higher value.

Assay in assay [5]: as above
The settings on record: NB7 neuroblastoma + caspase-8, without TRAIL, luminescence viability, without TRAIL, mean of runs, at 10 µM.

Assay [6] concerns the target Tumor necrosis factor receptor superfamily member 10B (Homo sapiens) (UniProt O14763). Description: TRAIL sensitizers in caspase-8 expressing neuroblastoma cells, dose response, NB7 cells plus caspase-8, luminescence, panel (AID 652002). The note with it: NB7 neuroblastoma +caspase-8, TRAIL sensitization, luminescence viability, NB7+Caspase-8, with TRAIL, run 1; at 12.5 µM (top of the series).

The target is the same in assay [7]. Described as above. The note with it: NB7 neuroblastoma +caspase-8, TRAIL sensitization, luminescence viability, NB7+Caspase-8, with TRAIL, run 2; at 12.5 µM (top of the series).
Assay in assay [8]: as above
The note with it: NB7 neuroblastoma +caspase-8, no TRAIL, compound-alone cytotoxicity counter-screen, luminescence viability, NB7+Caspase-8, run 1; at 12.5 µM (top of the series).

Assay in assay [9]: as above
The note with it: NB7 neuroblastoma +caspase-8, no TRAIL, compound-alone cytotoxicity counter-screen, luminescence viability, NB7+Caspase-8, run 2; at 12.5 µM (top of the series).

The target of assay [10] is Carboxy-terminal domain RNA polymerase II polypeptide A small phosphatase 1 (Homo sapiens) (UniProt Q9GZU7). As to the kind of experiment: Scp-1 binding by thermal shift, confirmation, orthogonal assay for Scp-1 inhibitor project, biophysical, differential scanning fluorimetry (AID 540329;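 active = substances whose mean melting-temperature shift, as a percentage of the reference inhibitor's shift, reaches about 5.3%, limit read from the data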;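 note: 0% = Tm of DMSO wells and 100% = Tm with sodium orthovanadate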). The note with it: Recombinant SCP1, Sypro Orange thermal shift Tm; at 40 µM; stronger effect = higher value.
Sequence of Carboxy-terminal domain RNA polymerase II polypeptide A small phosphatase 1 (Homo sapiens) (Q9GZU7 76-261 limits assumed): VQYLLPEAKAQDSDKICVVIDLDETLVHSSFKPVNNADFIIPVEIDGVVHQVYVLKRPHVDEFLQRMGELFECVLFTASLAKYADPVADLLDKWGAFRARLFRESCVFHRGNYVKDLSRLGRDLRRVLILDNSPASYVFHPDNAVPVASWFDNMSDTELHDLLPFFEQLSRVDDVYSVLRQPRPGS

Assay [11] is described as follows: inhibitors of PAF-induced NF-kB signaling, retest, confirmation, cell-based, GFP fluorescence, single concentration (AID 602472; in the data active = inhibition above about 40%;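 note: stimulus PAF is a Pseudomonas aeruginosa filtrate and not platelet activating factor; plate controls were DMSO wells with stimulus for no effect and unstimulated DMSO wells for full effect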). The settings on record: KKLEB CF airway cells, overnight, at 5 µM, stronger effect = higher value.
Assay [12] is described as follows: HIF-2a reporter inhibitor retest, confirmation, luminescence, 786-0 RCC cells (AID 651580;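 active = mean inhibition across four replicates of at least 40 percent at the single tested concentration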). The note with it: HIF-2a luciferase reporter luminescence, overnight, at 18.8 µM, stronger effect = higher value.
Assay [13] is described as follows: HIF-1a luciferase reporter signal reduction – MiaPaCa-2 cells, single concentration, counter-screen for HIF-2a inhibitor project, confirmation (AID 651589;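 active = mean inhibition of the reporter signal across four replicates at the single tested dose of 50% or more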). The note with it: MiaPaCa-2 HIF-1a luciferase reporter, desferoxamine, overnight; at 18.8 µM; stronger effect = higher value.
Assay [14] has as its system Rat fibroblasts (CREF). Description: Peg3 promoter luciferase inhibitors, potency, dose response, cell-based, HeLa, CREF/GAPDH counter-screen panel (AID 624167). The settings on record: CREF/GAPDH counter-screens; run 1, dose range 1, at 100 µM (top of the series).
Assay [15] relates to Rat fibroblasts (CREF). The description is as above. The settings on record: CREF/GAPDH counter-screens; run 2, dose range 1, at 100 µM (top of the series).
Assay [16] is described as follows: Peg3 promoter reporter inhibitors, retest, confirmation, cell-based, HeLa, luciferase reporter, single concentration (AID 602417;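 active = at 20 µM dose, 40% or more inhibition averaged across four replicates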). The note with it: HeLa PEG-Prom luciferase reporter, luminescence, overnight; at 20 µM; stronger effect = higher value.

Sequence of Tumor necrosis factor receptor superfamily member 10B (Homo sapiens) (O14763 whole entry, looked up): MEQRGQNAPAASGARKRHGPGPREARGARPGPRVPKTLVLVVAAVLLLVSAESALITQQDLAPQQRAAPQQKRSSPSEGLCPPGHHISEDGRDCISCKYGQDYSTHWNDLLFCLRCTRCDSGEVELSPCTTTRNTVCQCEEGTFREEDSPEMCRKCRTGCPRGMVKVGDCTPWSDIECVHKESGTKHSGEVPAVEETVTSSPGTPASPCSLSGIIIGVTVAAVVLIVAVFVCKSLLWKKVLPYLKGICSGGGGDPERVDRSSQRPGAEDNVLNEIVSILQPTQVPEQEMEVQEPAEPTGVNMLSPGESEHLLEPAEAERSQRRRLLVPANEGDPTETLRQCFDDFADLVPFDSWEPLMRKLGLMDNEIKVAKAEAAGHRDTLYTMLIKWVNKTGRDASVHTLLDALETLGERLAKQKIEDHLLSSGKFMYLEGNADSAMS

Take `CC[n+]1c(-c2ccccc2)c2cc(N)ccc2c2ccc(N)cc21`: the inhibition in [1] and in [2] was 102% throughout.

Take `CCOC(=O)c1cccc(-[n+]2c(-c3ccccc3)cc(-c3ccccc3)cc2-c2ccccc2)c1`: the inhibition in assay [3] was 33.2% (active). Besides, the activity came to 49.7% in [4] and 44% in assay [5]. In addition, the activity, % sensitization in assay [6] was 6.7%; in [7] it was 9.91%; in [8], 9.79%; in assay [9], 5.11%.

Take `O=C(O)CCn1cc(C=C2C(=O)NC(=S)NC2=O)c(-c2cccc(Br)c2)n1`: the thermal shift relative to vanadate control in assay [10] was -19.9% (inactive).

Turning to `Cc1[nH]c2ccc(OC(F)(F)F)cc2c1CCNCc1cccc([N+](=O)[O-])c1`, the inhibition in assay [1] and in assay [2] was 101% in each case.

For `CC(=CCOc1ccc2ccc(=O)oc2c1)C1=CC(=O)C(C)(C)O1`, the inhibition in assay [11] was -46% (inactive); in assay [12], 44.2% (active); in [13], 90.3% (active).

With `COc1ccc(-n2c(/C=C/c3ccc(O)c(OC)c3)nc3ccccc3c2=O)cc1`, the inhibition in [1] was found to be 101%; in assay [2] it was 92.7%.

As to `O=C1NC(=O)N(Cc2ccccc2)C(=O)/C1=C\C=C\c1ccco1`, the results for the inhibition in assay [1] and in assay [2] were 94.5% and 98.5%, respectively.

Consider `O=C1NC(=O)N(Cc2ccco2)C(=O)/C1=C/C=C/c1ccco1`, for which the inhibition in assay [1] and in assay [2] was 102% in each case.

In the case of `COc1ccc(-n2nnnc2C(c2cccc3ccccc23)N2CCC(n3c(=O)[nH]c4ccccc43)CC2)cc1` (stereo not drawn), the inhibition in assay [11] is 14.7% (inactive).

In the case of `O=C(CSC1c2ccccc2-c2ccccc21)N/N=C/c1ccccc1O`, the inhibition in assay [3] is 27.7% (active); in [1], 79.8%; in assay [2], 66.1%; in [14] it was 64.9%; in [15] it was 74.1%.

For `O=[N+]([O-])c1ccc(NC2CCN(Cc3ccccc3)CC2)c2ccncc12`, the inhibition in [1] amounted to 102%; in [2] it was 99%.

On to `NC(N)=N/N=C/c1ccc(N(c2ccccc2)c2ccccc2)cc1`, for which, in [3], the inhibition is 29.9% (active). The results for the activity in assay [4] and in [5] were 75.5% and 97.2%, respectively.

`CC(C)c1oc(=O)cc2c1[C@@H](O)[C@H]1OC(=O)[C@@]3(C)C[C@@H](O)[C@@H](O)[C@@]2(C)C13` (stereo partly drawn): the inhibition in assay [3] is 29.6% (active).

Consider `C[C@]12CC[C@H](O)C[C@H]1CC[C@@H]1[C@@H]2C[C@@H](O)[C@]2(C)[C@@H](C3=CC(=O)OC3)CC[C@]12O`, for which, in [3], the inhibition is 34% (active). Also, the activity in [4] worked out at 86.5%; in [5], 85.4%.

As to `Brc1ccc(-[n+]2c(-c3ccccc3)cc(-c3ccccc3)cc2-c2ccccc2)cc1`, the inhibition in assay [3] is 24.1% (active). Further, the activity amounted to 73% in assay [4] and 63% in [5].

With `O=c1c2ccccc2nc(CSc2ncnc3nc[nH]c23)n1-c1ccc(Cl)c(Cl)c1`, the inhibition in assay [1] is -43.1%; in [2], 33.8%.

On to `O=Cc1cn(Cc2ccc(F)cc2)c2ccccc12`, for which the inhibition in assay [1] amounted to 26.6%; in assay [2] it was 60.7%.

As for `Cc1c(C(=O)N2CCC3(CC2)OCCO3)sc2ncnc(N3CCN(c4ccccn4)CC3)c12`, the figures for the inhibition in assay [1] and in assay [2] were 97.5% and 102%, respectively.

Consider `CC(C)(C)n1nnnc1C(CCc1ccccc1)N1CCC(n2c(=O)[nH]c3ccccc32)CC1` (stereo not drawn), for which the values for the inhibition in assay [1] and in assay [2] were 86.4% and 92.6%, respectively.

Regarding `c1ccc2c(N3CCNCC3)nsc2c1`, the inhibition in assay [3] was 29.6% (active).

On to `COc1ccccc1N=C1SCCCN1C`, for which the thermal shift relative to vanadate control in assay [10] is -0.51% (inactive).

In the case of `Cc1ccc(-c2cc(-c3ccc(C)cc3)[n+](-c3ccccc3)c(-c3ccc(C)cc3)c2)cc1`, the inhibition in [1] was 101%; in assay [2] it was 102%.

Turning to `O=[N+]([O-])c1cc(F)c(N2CCCCCC2)cc1N1CCNCC1`, the inhibition in assay [1] worked out at 99.4%; in assay [2], 101%.

Regarding `Clc1ccc(C(c2ccc(Cl)cc2)n2cc[n+](CC(OCc3ccc(Cl)cc3Cl)c3ccc(Cl)cc3Cl)c2)cc1` (stereo not drawn), the inhibition in assay [3] is 28.6% (active).

Take `CC1(C)Cc2c(C#N)c(N3CCNCC3)nc(-c3ccco3)c2CS1`: the inhibition is 68.9% (active) in assay [16], 101% in [1] and 101% in [2].

On to `CCCCn1nnnc1C(CCSC)N1CCC(n2c(=O)[nH]c3ccccc32)CC1` (stereo not drawn), for which the inhibition stood at 72.5% in [1] and 71.8% in assay [2].

Take `CC[C@@H](O)C[C@H]1CCC[C@@]2(C[C@@H]3OC(=O)/C=C/[C@@](C)(O)[C@@H](O)[C@H](C)[C@@H](O)[C@H](OC4CCC(N(C)C)C(C)O4)[C@@H](O)[C@](C)(O)CCCCC/C=C/[C@@H]4CC(C)(C)O[C@@]4(O)C[C@H](O2)[C@H]3C)O1` (stereo partly drawn): the inhibition in assay [1] and in assay [2] was 98.9% in each case.

Regarding `N#Cc1ccc(Cn2cc(C=O)c3ccccc32)cc1`, the inhibition in [1] came to 90.2%; in assay [2], 42.5%.

In the case of `Cn1cccc1/C=C1/C(=O)NC(=S)N(Cc2ccc(F)cc2)C1=O`, the inhibition in [1] came to 101%; in assay [2], 100%.

Regarding `CC1=CC2OC3CC4OC(=O)C=CC=CC(C(C)O)OCC(O)C(C)CC(=O)OCC2(CC1O)C4(C)C31CO1` (stereo not drawn), the results for the inhibition in [1] and in [2] were 101% and 99.3%, respectively. The values for the activity in assay [4] and in [5] were 92.3% and 97.7%, respectively.

Turning to `CC(=O)OC1CC[C@]2(C#N)[C@H]3CC[C@]4(C)[C@H](C5C=CC(=O)O5)CCC4(O)C3CCC2(O)C1` (stereo partly drawn), the inhibition in assay [1] is 98.6%; in assay [2], 99.5%; in assay [14], -10.8%; in [15], 7.93%.
